A selection: hits, their analogues and other compounds. The true share with any hit is near 3.3%.
PRMT1 inh = inhibitors of human PRMT1; Q99873; recombinant PRMT1, activity-based probe fluorescence polarization; inhibition, % at 2.79 µM; 1.3% of 370,000 active; AID 652257;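 active = inhibition above about 21% made by adding two undisclosed values, limit read from the data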
TLR9-MyD88 inh = TLR9-MyD88 interaction inhibition. CHO BLA complementation TLR9-MyD88, CCF4 FRET ratio. inhibition, % at 4.98 µM. 0.21% of 340,000 active. AID 504734;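 active = inhibition above the mean over all tested compounds plus 3 SD, cut at about 21% in these data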
rCAG binder = binds r(CAG) RNA repeats | r(CAG) RNA repeat, TO-PRO-1 dye displacement fluorescence | inhibition, % at 3 µM | 1.3% of 370,000 active | AID 651821;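 active = inhibition above the plate cutoff, the mean of all test compounds on that plate plus 3 SD, cut at about 35% in these data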;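 also: higher means more dye released from RNA so lower well fluorescence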
ABHD5-PLIN5 inh = ABHD5-PLIN5 protein interaction inhibition. Q00G26+Q8WTS1. Split G. princeps luciferase complementation, luminescence, 4 h. inhibition, % at 4 µM. 0.78% of 360,000 active. AID 602281;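 active = inhibition above the mean inhibition across every tested compound plus 3 SD, cut at about 22% in these data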
TLR4 MyD88 comp = blocks binding of human TLR4 to MyD88; HeLa CL3-4 TLR4/MyD88 BLA complementation, FRET ratio; inhibition, % at 8.4 µM; 0.18% of 200,000 active; in the data active = inhibition above about 25%
NOD2-RIPK2 inh = NOD2-RIPK2 protein interaction inhibition; O43353; CHO BLA complementation NOD2-RIPK2, CCF4 ratio; inhibition, % at 4.98 µM; 0.38% of 360,000 active; AID 624267; in the data active = inhibition above about 21%
Target sequence (O43353 whole entry, looked up): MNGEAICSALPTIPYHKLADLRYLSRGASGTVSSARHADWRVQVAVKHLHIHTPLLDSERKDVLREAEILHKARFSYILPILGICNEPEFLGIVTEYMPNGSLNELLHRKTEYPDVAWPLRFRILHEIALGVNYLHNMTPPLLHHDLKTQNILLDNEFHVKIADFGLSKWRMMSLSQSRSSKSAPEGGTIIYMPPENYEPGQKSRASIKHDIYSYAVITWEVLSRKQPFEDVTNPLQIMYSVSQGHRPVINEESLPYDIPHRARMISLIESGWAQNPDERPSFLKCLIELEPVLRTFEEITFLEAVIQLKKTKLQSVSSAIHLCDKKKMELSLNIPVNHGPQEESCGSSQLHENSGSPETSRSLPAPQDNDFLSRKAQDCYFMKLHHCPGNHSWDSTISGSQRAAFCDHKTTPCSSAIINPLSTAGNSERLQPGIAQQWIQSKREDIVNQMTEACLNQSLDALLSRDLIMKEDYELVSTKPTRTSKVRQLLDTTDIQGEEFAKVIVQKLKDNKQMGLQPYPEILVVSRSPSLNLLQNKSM
PRMT1 confirm = confirmation of human PRMT1 inhibitors | shares compounds with PRMT1 inh | recombinant His-PRMT1, activity-based probe fluorescence polarization | inhibition, % at 2.79 µM | 42% of 3,300 active;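 active = mean inhibition across replicates above the hit cutoff derived for the earlier primary screen, cut at about 22% in these data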
Large screens that a line does not name were inactive (follow-up assays come after a bar, where shown).

Cc1ccc(/C=N/n2c(-c3ccccc3)n[nH]c2=S)cc1	none (no result: TLR4 MyD88 comp)
Cc1cccc(/C=N/n2c(COc3ccccc3)n[nH]c2=S)c1	PRMT1 inh 28 (no result: TLR4 MyD88 comp) | PRMT1 confirm inactive
CC(=O)Nc1ccc(NC(=O)COC(=O)c2ccccc2SCC(=O)N2CCCC2)cc1	PRMT1 inh 29 (no result: TLR4 MyD88 comp) | PRMT1 confirm 24
CCOc1ccc(N2C(=O)CC(N3CCC(O)(c4ccc(Br)cc4)CC3)C2=O)cc1 (stereo not given)	PRMT1 inh 56 | PRMT1 confirm inactive
CCOC(=O)c1ccc(NC(=O)CSCc2ccco2)cc1	PRMT1 inh 82 | PRMT1 confirm 84
COc1ccccc1CN(Cc1cc2cc3c(cc2[nH]c1=O)OCCO3)Cc1nnnn1Cc1ccco1	PRMT1 inh 36 | PRMT1 confirm inactive
CC1(C)CC(=O)C2=C(C1)OC(N)=C(C#N)C2c1cc2c(cc1[N+](=O)[O-])OCO2 (stereo not given)	PRMT1 inh 58 | PRMT1 confirm 31
CN(C)CCCNC(=O)/C(=C\c1ccc(-c2cccc([N+](=O)[O-])c2)o1)NC(=O)c1ccccc1	none
O=c1cc(O)c2sc(Nc3ccc(Cl)c(F)c3)nc2[nH]1	none (no result: TLR4 MyD88 comp)
CCOC(=O)CC(=O)CSCC(=O)Nc1ccc(C)cc1	PRMT1 inh 40 | PRMT1 confirm 32
COc1cccc(/C=C2/C(=O)NN(c3ccccc3)C2=O)c1	none (no result: TLR4 MyD88 comp)
S=C(Nc1ccccc1Cl)OCCN1CCCC12CCC(c1ccccc1)CC2 (stereo not given)	PRMT1 inh 57 (no result: TLR9-MyD88 inh, rCAG binder, ABHD5-PLIN5 inh, TLR4 MyD88 comp, NOD2-RIPK2 inh) | PRMT1 confirm 41
CCOC(=O)Cn1cc(/C=C/[N+](=O)[O-])c2ccccc21	none
Cc1sc2ccccc2[n+]1CCC(C)S(=O)(=O)[O-] (stereo not given)	PRMT1 inh 36 | PRMT1 confirm 34
CCCCN(C)C(=O)c1ccc(Nc2nc(C(N)Cc3ccc(C(F)(F)F)cc3)cs2)nc1 (stereo not given)	none (no result: TLR9-MyD88 inh, TLR4 MyD88 comp)
CC(=O)c1cccc(-n2c(CCC(=O)O)ccc2-c2ccccc2)c1	none (no result: TLR4 MyD88 comp)
Cc1ccccc1NC(=O)CSC(N)=O	PRMT1 inh 75 | PRMT1 confirm 90
CC(C)Nc1nc(NCCN2CCNC2=O)c2sccc2n1	PRMT1 inh 40 (no result: TLR9-MyD88 inh, TLR4 MyD88 comp) | PRMT1 confirm inactive
COCCNC(=S)c1ccc(Br)cc1	PRMT1 inh 35.9 | PRMT1 confirm inactive
COc1ccc(N2C(=O)CC(N(C)CCc3ccc(OC)c(OC)c3)C2=O)cc1 (stereo not given)	PRMT1 inh 48 | PRMT1 confirm inactive
Cc1c(Cl)cccc1NC(=O)CCN1C(=O)C2CC=CCC2C1=O (stereo not given)	none (no result: TLR4 MyD88 comp)
C/C=C/c1cccc(-c2nc(C(=O)N3CCCCC3)cc3c2[C@@H](CCO)N(C(=O)NC(C)C)C3)c1	none (no result: TLR9-MyD88 inh, TLR4 MyD88 comp)
O=C1S/C(=C\c2ccc(O)c([N+](=O)[O-])c2)C(=O)N1Cc1cccc([N+](=O)[O-])c1	none (no result: TLR9-MyD88 inh)
CC(/C=N/n1c(-c2ccncc2)n[nH]c1=S)=C\c1ccco1	PRMT1 inh 27 (no result: TLR9-MyD88 inh, TLR4 MyD88 comp) | PRMT1 confirm inactive
CN(CC(=O)Nc1ccc(F)cc1)C(=O)c1ccc(OCc2cn3ccccc3n2)cc1	none (no result: TLR4 MyD88 comp)
NS(=O)(=O)c1ccc(N2CCCC2=O)c([N+](=O)[O-])c1	none
Cc1c(C(c2cccc(O)c2)c2c(C)n(C)n(-c3ccccc3)c2=O)c(=O)n(-c2ccccc2)n1C	none
CC(=O)c1sc2nsc(SCCN3CCCCC3)c2c1N	PRMT1 inh 27 (no result: TLR9-MyD88 inh, TLR4 MyD88 comp) | PRMT1 confirm inactive
O=C1CN(S(=O)(=O)c2ccc([N+](=O)[O-])cc2)CC(=O)N1	none (no result: TLR4 MyD88 comp)
COc1ccc(C2NC(=S)NC3=C2CCc2cc(OC)ccc23)cc1 (stereo not given)	none
CCOC(=O)C1CCCN(C(=O)c2ccc3c(c2)C(C)(C)CCC3(C)C)CC1 (stereo not given)	none (no result: TLR9-MyD88 inh, TLR4 MyD88 comp)
CCOc1ccc(-n2c(SCC(=O)c3ccc4ccccc4c3)nnc2-c2ccco2)cc1	PRMT1 inh 45.6 (no result: TLR9-MyD88 inh, ABHD5-PLIN5 inh, TLR4 MyD88 comp, NOD2-RIPK2 inh) | PRMT1 confirm inactive
CC1(C)CN(c2cccc(Br)c2)C1=O	none
O=C(O)c1cc([N+](=O)[O-])ccc1NCc1ccccc1	none
CC(=O)C(Sc1nc(N(C)C)nc(N(C)C)n1)C(=O)Nc1ccccc1 (stereo not given)	none
c1ccc(NNC2=NCCS2)cc1	PRMT1 inh 29 (no result: TLR4 MyD88 comp) | PRMT1 confirm inactive
O=C(O)C1OCC2(CO1)COC(C(=O)O)OC2 (stereo not given)	none (no result: TLR4 MyD88 comp)
CCOC(=O)NC(=O)C(/C=N/c1sccc1C(=O)OC)=C(\C)O	PRMT1 inh 45.0 (no result: TLR9-MyD88 inh) | PRMT1 confirm inactive
Cc1ccc(C(=O)NC2(O)C(=O)c3ccccc3C2=O)cc1C	none (no result: TLR4 MyD88 comp)
O=c1[nH]c2cc3c(cc2cc1CN(Cc1ccccc1)Cc1nnnn1Cc1ccco1)OCCO3	PRMT1 inh 52, ABHD5-PLIN5 inh 34 | PRMT1 confirm inactive
CCN1CC=C2C(C1)C(c1ccc(Cl)s1)C(C#N)=C(N)C2(C#N)C#N (stereo not given)	PRMT1 inh 30 | PRMT1 confirm 36
Cc1nn(-c2ccc(F)cc2)c(Cl)c1/C=N/NC(=O)c1cccs1	none
CCN=C1SC(C(=O)NCCc2ccccc2)CC(=O)N1CC (stereo not given)	PRMT1 inh 39 | PRMT1 confirm inactive
CC(C)(CNC(=O)c1cccc(S(=O)(=O)Nc2ccc(SC(F)F)cc2)c1)N1CCOCC1	PRMT1 inh 46 (no result: TLR4 MyD88 comp) | PRMT1 confirm 66
NNS(=O)(=O)c1ccc(N2CCCC2=O)c([N+](=O)[O-])c1	PRMT1 inh 82 | PRMT1 confirm 55
CC1CC2=C(NC(=S)NC2c2ccccc2F)/C(=C/c2ccccc2F)C1 (stereo not given)	PRMT1 inh 49 | PRMT1 confirm inactive
O=c1cc2c(=O)oc3cc(O)c(O)oc3c2c(O)c1O	PRMT1 inh 27 (no result: TLR4 MyD88 comp) | PRMT1 confirm 31
COC(=O)c1nn(-c2ccc(OC)cc2)c(=O)c2c(N)sc(C)c12	PRMT1 inh 25 | PRMT1 confirm inactive
C=CCOC(=O)Nc1ccc(Cl)cc1NC(=O)OCC=C	none
O=C(O)CCc1ccc(-c2ccccc2)n1Cc1ccco1	PRMT1 inh 33.0 | PRMT1 confirm inactive
Cc1cc(C)n(-c2ccc(Cl)c(C(=O)O)c2)n1	none
COc1cc2c(cc1OC)CN(C(=O)CSC1=NCCS1)CC2	none (no result: TLR4 MyD88 comp)
COc1cc2c(cc1OC)CN(C(=O)CSc1ccccc1C)CC2	PRMT1 inh 33 (no result: TLR4 MyD88 comp) | PRMT1 confirm inactive
CCCCOC(=O)c1ccc(NC(=O)CSC2=Nc3ccccc3C3CC=NN23)cc1 (stereo not given)	none
